Screening results as filed in PubChem BioAssay.
Shown are actives, neighbours in structure and some others; about 4.6% of the full set was active somewhere.
KKLEB cytotox: reduces viability of KKLEB cystic fibrosis airway cells. hit rate 0.36% among 360,000. KKLEB CF airway cells viability, ATPlite luminescence, overnight; stronger effect = lower value; cells stimulated with P. aeruginosa culture filtrate. activity change (cytotoxicity), % at 5 µM;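 active = corrected activity change at or below -50% at 5 µM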
ABHD5-PLIN5 inh: blocks binding of human ABHD5 to perilipin-5; inhibition, % at 4 µM; hit rate 0.78% among 360,000; Split G. princeps luciferase complementation, luminescence, 4 h; Q00G26+Q8WTS1;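 active = inhibition above the mean inhibition across every tested compound plus 3 SD, cut at about 22% in these data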;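 note: 0% = DMSO only wells and the 100% control is not disclosed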
Peg3 prom inh: Peg3 promoter activity inhibition | inhibition, % at 20 µM | hit rate 1.7% among 360,000 | HeLa PEG-Prom luciferase reporter, luminescence, overnight;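 active = inhibition of at least 50% at 20 µM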
CF NFkB inh: blocks PAF-induced NF-kB reporter in cystic fibrosis cells; KKLEB NF-kB-GFP reporter, GFP fluorescence overnight; hit rate 0.86% among 360,000; inhibition, % at 5 µM; AID 588850;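 active = at least 50% inhibition at 5 µM, scaled per plate between neutral and stimulator controls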;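 note: PAF is a Pseudomonas aeruginosa culture filtrate used as stimulus; plate controls were PAF-stimulated DMSO wells for no effect and unstimulated DMSO wells for full effect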
Mdm2-MdmX inh: inhibitors of human Mdm2/MdmX interaction; O15151+Q00987; SaOS-2 split-luciferase Mdm2/MdmX complementation, luminescence; inhibition, % at 8 µM; hit rate 3% among 330,000;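 active = inhibition of at least 50% at 8 µM in the primary screen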
HIF-2a inh: inhibitors of HIF-2a. 786-0 RCC cells HIF-2a reporter, luciferase luminescence, overnight. inhibition, % at 18.8 µM. hit rate 0.72% among 360,000. AID 624352;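 active = inhibition of the luminescence signal of 40% or more relative to plate controls, in a single-dose primary screen at 18.75 µM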
Mdm2-MdmX conf: confirmation of human Mdm2/MdmX interaction inhibitors; AID 489028; Mdm2-MdmX binding, luminescent assay; inhibition, % at 8 µM; hit rate 55% among 10,000; shares compounds with Mdm2-MdmX inh; in the data active = inhibition above about 40%
FLuc counter: inhibits full-length luciferase, flagging false Mdm2/MdmX hits; shares compounds with Mdm2-MdmX inh; SaOS-2 full-length luciferase counterscreen, luminescence; hit rate 77% among 6,200; inhibition, % at 8 µM;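 active = mean inhibition at 8 µM reaching about 37%, which flags the compound as non-specific, limit read from the data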;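 note: p53-null SaOS-2 cells with luciferase driven by a doxycycline-inducible promoter; compound on cells about two nights before reading with doxycycline added after day one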
Active calls of the source: *; nt = no result shown.

SMILES | KKLEB cytotox | ABHD5-PLIN5 inh | Peg3 prom inh | CF NFkB inh | Mdm2-MdmX inh | HIF-2a inh | Mdm2-MdmX conf | FLuc counter
O=C(NCCCN1CCCC1)c1ccc2c(Cl)c3c(nc2c1)CCCC3 | -22.3 | 14.2 | 39.4 | 3.6 | 71.7* | -9.0 | 50.7* | 44.8*
COc1ccc2cc(C(=O)NCc3ccco3)c(=Nc3ccc(C(=O)O)cc3)oc2c1 | -2.3 | 0.2 | -263.7 | -17.4 | 5.6 | 18.2 | nt | nt
CCC(=O)Nc1cccc(C2=NOC3(C2)C[C@@H](C(N)=O)N(C(=O)C(c2ccccc2)c2ccccc2)C3)c1 (some centres not stated) | 1.6 | -6.4 | 1.1 | -5.1 | 14.6 | -3.0 | nt | nt
CC(=O)Nc1cccc(-c2ccnc3c2CC(C)(C(=O)Nc2ccc(Cl)c(C(F)(F)F)c2)O3)c1 (configuration not stated) | -6.4 | -1.2 | 46.3 | -8.7 | nt | -5.1 | nt | nt
Cc1nc2ccccc2c(=O)n1/N=C/c1c(O)ccc2oc3c(c12)CCCC3 | -9.6 | -1.6 | 28.3 | 13.3 | 63.3* | 14.2 | 37.9 | 49.6*
O=C(Nc1ccc(-c2noc(CCc3ccccc3)n2)cc1)c1cccnc1 | 18.4 | 6.5 | -65.5 | -24.1 | 21.3 | -95.8 | nt | nt
COc1ccc(C(CNC(=O)c2ccc(S(=O)(=O)N3CC(C)CC(C)C3)cc2)N(C)C)cc1 (configuration not stated) | -16.8 | 7.6 | 70.8* | 19.2 | 51.4* | -0.7 | 17.1 | nt
CC(C)Nc1nc(NCCOc2ccccc2Cl)c2sc(-c3ccccc3)cc2n1 | -5.6 | 4.9 | 36.2 | 37.7 | nt | -22.4 | nt | nt
CCN(c1ccccc1)S(=O)(=O)c1ccc(C(=O)N(CCN(C)C)c2nc3c(F)cc(F)cc3s2)cc1 | nt | nt | nt | nt | 32.0 | nt | nt | nt
COCCNS(=O)(=O)c1ccc(OCC(=O)OC)c(Cl)c1 | 7.8 | -2.2 | -3.9 | 0.5 | 9.1 | 28.9 | nt | nt
COCCCNCC#CCOc1ccc(OC)cc1 | -20.8 | 1.3 | -3.5 | 4.3 | 100.2* | 14.6 | -0.7 | nt
CC1CCCCN1CCNC(=O)c1ccc2c(c1)N(Cc1cccc(Cl)c1)C(=O)c1ccccc1S2=O (configuration not stated) | 1.4 | -0.1 | -1.2 | 15.6 | 32.8 | 9.4 | nt | nt
Cc1ccc(NCc2ccc(O)c3ncccc23)cc1C | -0.4 | 3.8 | 4.7 | 2.2 | 77.5* | -4.0 | 63.9* | 48.3*
CCc1ccccc1OCC(=O)Nc1nc(-c2cccnc2)cs1 | -15.7 | -1.9 | 30.9 | -3.8 | 66.9* | -11.2 | 68.7* | 35.6
COc1cc(C(=O)OCC(=O)Nc2cccc(S(=O)(=O)N3CCCC3)c2)ccc1OCC(C)C | 0.6 | -12.5 | -36.7 | -14.3 | 18.5 | -30.2 | nt | nt
N=c1c(C(=O)NCc2ccc(F)cc2)cc2c(=O)n3ccccc3nc2n1CCCN1CCOCC1 | -4.9 | -0.1 | -10.2 | -24.6 | 53.4* | 18.2 | 16.4 | nt
COc1ccccc1/C=C1\SC(=S)N(CC(=O)Nc2nnc(C)s2)C1=O | nt | nt | nt | nt | 93.5* | nt | -6.0 | nt
COc1ccc(/C=C/C(=O)c2cc(Br)ccc2OC(=O)c2ccco2)cc1OC | 1.1 | 1.0 | 7.0 | 1.8 | 16.4 | 4.7 | nt | nt
CCN1C(=O)/C(=C/c2nc3ccccc3c(=O)n2-c2ccccc2)c2ccccc21 | 3.3 | 2.1 | 35.1 | -5.4 | 83.3* | 22.9 | 49.1* | 57.4*
Cc1ccccc1N(C(=O)c1snc(C(N)=O)c1N)C(C(=O)NCc1ccccc1)c1ccc(O)cc1 (configuration not stated) | 2.8 | -7.9 | 48.9 | 15.2 | -23.8 | 21.0 | nt | nt
COc1cccc(CC2(CO)CCCN(Cc3[nH]c4ccc(C)cc4c3C)C2)c1 (configuration not stated) | -11.9 | 10.9 | 49.8 | 19.8 | 62.5* | 2.3 | 19.7 | nt
O=C(c1ccco1)N1CCN(C(=O)C2CCCc3c2[nH]c2ccc(Cl)cc32)CC1 (configuration not stated) | 5.3 | -0.5 | 23.8 | -23.2 | 86.2* | -9.4 | 67.0* | 28.5
CCC(=O)Nc1nonc1-c1nc2ccccc2n1CCC(C)C | -17.5 | -3.6 | 17.7 | 37.6 | 50.4* | 9.1 | 56.1* | 55.9*
Cc1ccc(NS(=O)(=O)c2ccc(-n3cccn3)cc2)c(Cl)c1 | 1.8 | -11.0 | 14.6 | -21.5 | nt | 10.3 | nt | nt
